Assay outcomes: PubChem BioAssay, several laboratories
H9c2 protect – modulators protecting cardiomyocytes from myocardial damage | H9c2 cardiomyocytes, H2O2 injury protection, ATPLite, 2 h | 360,000 compounds, 0.63% hits | protection from H2O2 cell death, % at 20 µM | AID 588492;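 active = compounds giving at least 50% protection of heart cells from peroxide-induced death in the single-dose screen, raw or plate-pattern-corrected value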
FAS TE block – inhibitors of human fatty acid synthase thioesterase domain; recombinant FAS-TE, OMFH fluorogenic substrate, fluorescence endpoint; inhibition, % at 15 µM; 360,000 compounds, 0.67% hits; AID 602261;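 active = compounds whose normalised, plate-corrected inhibition of enzyme fluorescence in the single-dose primary screen is 50% or more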
PLCg1 inh – PLC-gamma1 (human) inhibition, primary screen; inhibition, % at 12.2 µM; AID 720700; 370,000 compounds, 0.84% hits; purified PLC-gamma1, fluorogenic substrate, fluorescence; P19174
Target sequence (P19174 whole entry, looked up): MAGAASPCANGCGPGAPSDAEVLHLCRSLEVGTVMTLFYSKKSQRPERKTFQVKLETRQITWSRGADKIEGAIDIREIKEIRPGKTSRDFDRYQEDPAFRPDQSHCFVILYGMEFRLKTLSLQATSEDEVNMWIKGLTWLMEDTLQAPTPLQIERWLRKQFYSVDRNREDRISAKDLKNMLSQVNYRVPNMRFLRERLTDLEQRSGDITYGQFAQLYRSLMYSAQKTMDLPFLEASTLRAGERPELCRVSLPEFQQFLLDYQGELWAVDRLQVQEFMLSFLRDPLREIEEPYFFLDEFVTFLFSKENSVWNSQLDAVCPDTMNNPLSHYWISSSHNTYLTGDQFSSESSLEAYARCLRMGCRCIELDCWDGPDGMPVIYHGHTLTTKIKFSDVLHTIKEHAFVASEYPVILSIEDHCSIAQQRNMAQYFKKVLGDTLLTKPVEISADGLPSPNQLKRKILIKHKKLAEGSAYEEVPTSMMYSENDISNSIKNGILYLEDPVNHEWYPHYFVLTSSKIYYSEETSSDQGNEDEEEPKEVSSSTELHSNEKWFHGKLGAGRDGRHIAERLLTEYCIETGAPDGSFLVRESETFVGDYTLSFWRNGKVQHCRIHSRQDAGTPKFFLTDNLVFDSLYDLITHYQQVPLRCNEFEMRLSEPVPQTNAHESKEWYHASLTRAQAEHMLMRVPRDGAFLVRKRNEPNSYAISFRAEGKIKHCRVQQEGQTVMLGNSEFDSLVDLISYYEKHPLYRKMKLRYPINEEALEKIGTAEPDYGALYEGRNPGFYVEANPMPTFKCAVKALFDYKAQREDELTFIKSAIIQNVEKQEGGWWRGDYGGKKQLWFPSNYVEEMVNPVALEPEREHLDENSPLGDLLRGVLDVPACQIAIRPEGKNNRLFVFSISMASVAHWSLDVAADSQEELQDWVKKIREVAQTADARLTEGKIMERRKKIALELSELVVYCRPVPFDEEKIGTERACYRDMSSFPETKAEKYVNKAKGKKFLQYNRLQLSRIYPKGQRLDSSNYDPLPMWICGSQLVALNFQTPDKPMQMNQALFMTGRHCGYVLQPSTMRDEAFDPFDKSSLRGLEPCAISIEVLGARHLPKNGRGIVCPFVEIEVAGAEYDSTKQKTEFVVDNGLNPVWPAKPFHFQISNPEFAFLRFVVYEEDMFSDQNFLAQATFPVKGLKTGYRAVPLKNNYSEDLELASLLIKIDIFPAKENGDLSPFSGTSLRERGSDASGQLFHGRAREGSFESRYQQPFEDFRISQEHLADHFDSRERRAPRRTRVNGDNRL
PLC-beta3 inh – inhibitors of human phospholipase C beta3. Q01970. Purified PLC-beta3, fluorogenic substrate, fluorescence. inhibition, % at 12.2 µM. 370,000 compounds, 0.18% hits; in the data active = inhibition above about 11%
PLCgamma1 ctr – PLC-gamma1 inhibition, counter-screen for PLC-beta3 hits. shares compounds with PLCg1 inh. purified PLC-gamma1, fluorogenic substrate, fluorescence. inhibition, % at 12.3 µM. 3,300 compounds, 3.1% hits
PLCbeta3 conf – confirmation of human PLC-beta3 inhibitors; purified PLC-beta3, fluorogenic substrate fluorescence; AID 743261; shares compounds with PLCg1 inh; 3,300 compounds, 1% hits; inhibition, % at 12.3 µM; in the data active = inhibition above about 11%
Numbers stand for hits; i = inactive; nt = not tested or not shown. Most compounds without a hit are left out; they make up all but 2.2% or so of the library. Cut-off read from the data, not from the text of the source, unless noted: active = inhibition above about 9.5%; inactive = the rest.

SMILES	H9c2 protect	FAS TE block	PLCg1 inh	PLC-beta3 inh	PLCgamma1 ctr	PLCbeta3 conf
O=C(NCc1ccco1)c1ccc(Br)c(S(=O)(=O)N2CCCCC2)c1	i	i	11.0	i	i	i
O=C(CSc1nnnn1C1CCCCC1)N1CCN(C(=O)c2ccco2)CC1	i	i	11.6	i	i	i
O=C(NNC(=O)c1cccc2ccccc12)c1ccc(Br)cc1	i	i	i	i	nt	nt
O=C(O)C(Cc1ccccc1)n1cnnn1 (stereo unspecified)	i	i	10.1	i	i	i
O=C(C(O)c1ccc(Br)cc1)N1CCC(Nc2ccc3[nH]ncc3c2)CC1 (stereo unspecified)	i	i	i	i	nt	nt
COc1ccc(N(C(=O)c2ccncc2)S(=O)(=O)c2cccc([N+](=O)[O-])c2)cc1	i	i	i	i	nt	nt
O=S(Cc1cc(Oc2ccccc2)nc(-c2ccccc2)n1)c1ccccc1 (stereo unspecified)	i	i	13	i	i	i
CSc1ccccc1-c1ccc2nccn2c1	i	i	i	i	nt	nt
CNC(C)C(=O)NC(C(=O)NC(C)C(=O)NNc1ccccc1)C(C)C (stereo unspecified)	i	i	i	i	nt	nt
O=C(NCCc1ccc(Cl)cc1Cl)c1cncc(Br)c1	i	i	10.7	i	i	i
NS(=O)(=O)c1ccc(CCNC(=O)CCCCCNc2nc(=S)[nH]c3ccccc23)cc1	nt	nt	10	i	i	i
CCCC(C)C(=O)Nc1cc([N+](=O)[O-])ccc1F (stereo unspecified)	i	i	9.7	i	i	i
Cc1ccc(S(=O)(=O)Cc2nc3ccccc3c(=O)[nH]2)cc1	i	i	i	19	i	i
CC(COc1ccc([N+](=O)[O-])cc1Cl)CN1CCC(C(O)(c2ccccc2)c2ccccc2)CC1 (stereo unspecified)	nt	nt	i	i	nt	nt
CC(=O)Nc1ccc(S(=O)(=O)NCC(=O)OCC(=O)N2CCc3ccccc32)cc1	i	i	13	i	i	i
O=C(Nc1ccc(C(O)c2ccccc2)cc1)[C@@H]1O[C@H](CO)[C@H](O)[C@H](O)[C@H]1O (stereo partly specified)	i	i	14	i	i	i
Cc1cc(NC(=O)c2cc(-c3ccccc3)on2)n(-c2ccccc2)n1	i	i	i	11.5	i	i
CCOC(=O)[C@]12CCCC=C1N(CCc1ccc(OC)c(OC)c1)C(=O)[C@H](CC(=O)NCC13CC4CC(CC(C4)C1)C3)C2	nt	nt	i	i	nt	nt
CCN(CC(=O)Nc1ccccc1C(F)(F)F)C(=O)c1oc2c(Cl)cccc2c1C	i	i	12.7	i	i	i
O=C(CN1CCN(C(=O)N2CCCCC2)CC1)Nc1ccc(F)cc1	i	i	10.8	i	i	i
CC1CN(S(=O)(=O)c2ccc(C(=O)Nc3nnc(-c4ccco4)o3)cc2)CC(C)O1 (stereo unspecified)	i	i	i	i	nt	nt
O=[N+]([O-])c1cc(Br)c2c(c1)CCN2	i	i	i	12.6	i	i
C[C@H]1[C@@H](OC(=O)NCc2ccc(Cl)cc2)CC[C@@]23CCCN2C(=O)CCC[C@@H]13	nt	nt	i	i	nt	nt
CC1CCCC(C)N1C(=O)COC(=O)c1nn(C)c(=O)c2ccccc12 (stereo unspecified)	i	i	i	i	nt	nt
CS(=O)(=O)c1cccc(C(=O)NC(c2ccccc2)c2ccccc2)c1	i	i	i	i	nt	nt
SMILES	H9c2 protect	FAS TE block	PLCg1 inh	PLC-beta3 inh	PLCgamma1 ctr	PLCbeta3 conf
Fc1ccc(CNCc2ccco2)cc1	i	i	12	i	i	i
COC(=O)c1sc2ccccc2c1NC(=O)c1ccc(S(=O)(=O)N2CCC(C)CC2)cc1	i	i	i	i	nt	nt
CCOC1=C2CN(S(=O)(=O)c3ccc(C)cc3)[C@H](c3ccccc3)C[C@@H]2N(S(=O)(=O)c2ccccc2)[C@H](c2ccccc2)C1	i	i	i	i	nt	nt
CCN1CCN(CC(=O)NC2CCCC2)C(=O)C1=O	i	i	13	i	i	i
Cc1cnnc2c1-c1no[n+]([O-])c1CC2	i	i	13	i	i	i
CCOc1ccc(NC(=O)CC2SC(=O)N(c3ccccc3)C2=O)cc1 (stereo unspecified)	i	i	9.9	i	i	i
CC1(C(=O)NCc2cccc(C(F)(F)F)c2)CCN1Cc1ccc(-c2ccccc2)o1 (stereo unspecified)	i	i	9.6	i	i	i
Cc1ccc(-c2nnc3ccc(SCC(=O)N4CCc5ccccc54)nn23)cc1	i	i	i	i	nt	nt
O=C(Cn1cnc2sc(-c3ccccc3)cc2c1=O)NCc1ccccc1	i	i	9.5	i	i	i
N#CCC[C@H]1CC[C@]2(CCCN(c3ccccc3)C2)O1	nt	nt	i	i	nt	nt
O=C(CN(C(=O)c1csnn1)c1ccc(F)c(Cl)c1)NC1CCCC1	i	i	i	i	nt	nt
C=CC[C@@H](CC(=O)N[C@H](CO)Cc1ccccc1)C(=O)N[C@@H](COC(=O)[C@H](CC=C)CC(=O)OC(C)(C)C)Cc1ccccc1	i	i	9.5	i	i	i
O=C(Nc1ccc(N2CCOCC2)c2nonc12)C1CCCC1	i	i	i	i	nt	nt
Cc1cccc(C(=O)NNC(=O)C2CCN(C(=O)OC(C)(C)C)CC2)c1	i	i	9.8	i	i	i
Cc1ccc(S(=O)(=O)NCC(c2ccco2)N2CCc3ccccc32)cc1 (stereo unspecified)	i	i	i	i	nt	nt
Cc1ccc([N+](=O)[O-])cc1CN1CCN(c2ncc(Cc3ccccc3)cn2)CC1	nt	nt	i	14	i	i
O=C(Cc1ccc(NC2=NC3CS(=O)(=O)CC3S2)cc1)NCc1ccc(Cl)cc1 (stereo unspecified)	i	i	11.4	i	i	i
CN1CCN(C(=O)/C=C/c2cn(-c3ccccc3)nc2-c2ccc3c(c2)OCCO3)CC1	i	i	i	i	nt	nt
O=C(CSc1nc2ccccc2nc1N1CCCCC1)N1CCN(S(=O)(=O)c2ccccc2)CC1	nt	nt	i	i	nt	nt
CN(C)c1ccc(/C=N/NC(=O)CNC(=O)c2ccc3c(c2)OCCO3)cc1	i	i	i	i	nt	nt
COC(=O)[C@@]1(Cc2ccc(F)cc2)[C@H]2c3cc(C(=O)N(C)C)n(Cc4ccc(OC)c(OC)c4)c3C[C@H]2CN1C(=O)c1ccccc1	nt	nt	i	i	nt	nt
Brc1cnc(OCc2ccccc2)nc1OCc1ccccc1	i	i	i	12	i	i
Cc1ccc(C)c(NC2=NS(=O)(=O)c3ccccc32)c1	i	i	10.6	i	i	i
CCNC(=O)C1CN(S(=O)(=O)c2ccccc2)CCN1S(=O)(=O)c1ccccc1 (stereo unspecified)	i	i	i	i	nt	nt
O=C(COC(=O)Cc1n[nH]c(=O)c2ccccc12)NNC(=O)c1ccccc1	i	i	i	i	nt	nt
SMILES	H9c2 protect	FAS TE block	PLCg1 inh	PLC-beta3 inh	PLCgamma1 ctr	PLCbeta3 conf
Cc1ccc(OCCn2cc(/C(N)=N/O)c3ccccc32)cc1C	i	i	i	i	nt	nt
Cc1onc(C(=O)N2CCN(C(c3ccc(F)cc3)c3ccc(F)cc3)CC2)c1[N+](=O)[O-]	nt	nt	i	i	nt	nt
COc1ccc(CCNC(=O)CCNS(=O)(=O)c2cccc3nsnc23)cc1OC	i	i	11	i	i	i
Cc1cnc2ccc(F)cc2c1	i	i	12	i	i	i
COCCNCCCOc1ccc(Br)cc1Cl	i	i	11.0	i	9.5	i
Cc1ccc(-n2nc3c(c2NC(=O)c2ccc4c(c2)OCO4)CS(=O)C3)cc1 (stereo unspecified)	i	i	11	i	i	i
Cc1ccc(OC(C)C(=O)N(Cc2cccs2)C2CCS(=O)(=O)C2)cc1C (stereo unspecified)	i	i	9.8	i	i	i
CC(=O)Nc1cccc(-c2ccnc3c2CC(C(=O)NCC2CCOCC2)O3)c1 (stereo unspecified)	i	i	12.2	12.6	i	i
